Experimental data from PubChem BioAssay (NCI).
Compounds without any hit were thinned out: in the full panel of roughly 83,000, 20% have a hit.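 Single-dose data. Exposure time 48 hours. Values below 10 considered active.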 The source made the active and inactive calls.

Experiments:
Experiment in all cases: NCI-60 one-dose screen, 48 h (100 = growth as untreated, 0 = no growth, -100 = all killed)
Settings in all cases: 10 µM unless noted
MOLT-4 leukemia = test system: MOLT-4 leukemia
SR leukemia = test system: SR leukemia
RPMI-8226 leukemia = test system: RPMI-8226 leukemia
OVCAR-8 ovarian = test system: OVCAR-8 ovarian
OVCAR-5 ovarian = test system: OVCAR-5 ovarian
OVCAR-4 ovarian = test system: OVCAR-4 ovarian
SK-OV-3 ovarian = test system: SK-OV-3 ovarian
IGROV1 ovarian = test system: IGROV1 ovarian
OVCAR-3 ovarian = test system: OVCAR-3 ovarian
HS 578T breast = test system: HS 578T breast
NCI/ADR-RES ovarian = test system: NCI/ADR-RES ovarian
T-47D breast = test system: T-47D breast
BT-549 breast = test system: BT-549 breast
MDA-MB-435 melanoma = test system: MDA-MB-435 melanoma
SW-620 colon = test system: SW-620 colon
MCF7 breast = test system: MCF7 breast
HCT-116 colon = test system: HCT-116 colon
HCC-2998 colon = test system: HCC-2998 colon
KM12 colon = test system: KM12 colon

Measured: growth

CCOP(=O)(NC[C@H]1O[C@](O)(CO)[C@@H](O)[C@@H]1O)OCC
inactive: MOLT-4 leukemia 95.9% | SR leukemia 97.1% | RPMI-8226 leukemia 101% | OVCAR-8 ovarian 103% | OVCAR-5 ovarian 112% | OVCAR-4 ovarian 103% | SK-OV-3 ovarian 87.6% | IGROV1 ovarian 94.5% | OVCAR-3 ovarian 103% | HS 578T breast 96.4% | NCI/ADR-RES ovarian 100% | T-47D breast 98.1% | BT-549 breast 87.1% | MDA-MB-435 melanoma 106% | SW-620 colon 104% | MCF7 breast 95.1% | HCT-116 colon 95.6% | HCC-2998 colon 103% | KM12 colon 99.3%

Nc1ccc(-c2nc3cc(F)ccc3[se]2)cc1F
inactive: MOLT-4 leukemia 63.5% | SR leukemia 15.5% | RPMI-8226 leukemia 63.2% | OVCAR-8 ovarian 92.3% | OVCAR-5 ovarian 47.9% | OVCAR-4 ovarian 65.8% | SK-OV-3 ovarian 55.1% | IGROV1 ovarian 38.7% | OVCAR-3 ovarian 81% | HS 578T breast 103% | NCI/ADR-RES ovarian 91.5% | T-47D breast 14.6% | BT-549 breast 67.8% | MDA-MB-435 melanoma 97.7% | SW-620 colon 97.2% | HCT-116 colon 58.9% | HCC-2998 colon 30.9% | KM12 colon 54%
active: MCF7 breast 5.06%

CCOC(=O)C(Cc1ccc(N(CCCl)CCCl)cc1)NC(=O)C(CC(C)C)NC(C)=O (centres undefined)
active: MOLT-4 leukemia 6.43% | SR leukemia -13.9% | OVCAR-4 ovarian -16.2% | OVCAR-3 ovarian -34.4% | SW-620 colon 9.17%
inactive: RPMI-8226 leukemia 21% | OVCAR-8 ovarian 32.6% | OVCAR-5 ovarian 36.8% | SK-OV-3 ovarian 53.3% | IGROV1 ovarian 22.5% | HS 578T breast 108% | NCI/ADR-RES ovarian 46.6% | T-47D breast 22.5% | BT-549 breast 65% | MDA-MB-435 melanoma 44.4% | MCF7 breast 21.3% | HCT-116 colon 23.6% | HCC-2998 colon 50.8% | KM12 colon 71.6%

C[C@]12CCc3sc(-c4ccccc4O)nc3C1=CC[C@@H]1[C@@H]2CC[C@]2(C)C(=O)CC[C@@H]12
inactive: MOLT-4 leukemia 94.7% | SR leukemia 109% | RPMI-8226 leukemia 107% | OVCAR-8 ovarian 105% | OVCAR-5 ovarian 104% | OVCAR-4 ovarian 108% | SK-OV-3 ovarian 102% | IGROV1 ovarian 103% | OVCAR-3 ovarian 104% | HS 578T breast 105% | NCI/ADR-RES ovarian 106% | T-47D breast 90.1% | BT-549 breast 110% | MDA-MB-435 melanoma 102% | SW-620 colon 103% | MCF7 breast 93.3% | HCT-116 colon 104% | HCC-2998 colon 111% | KM12 colon 107%

C[C@]12CC[C@H]3[C@@H](CC4SC(N)=NC45C/C(=N/NC(N)=O)CC[C@]35C)[C@@H]1CCC2=O (some centres undefined)
inactive: MOLT-4 leukemia 13.4% | OVCAR-5 ovarian 72.9% | SK-OV-3 ovarian 101% | HS 578T breast 36.4% | BT-549 breast 107% | HCC-2998 colon 63.9% | KM12 colon 20.5%
active: SR leukemia -21.8% | RPMI-8226 leukemia -6.28% | OVCAR-8 ovarian -2.26% | OVCAR-4 ovarian -19.1% | IGROV1 ovarian 2.9% | OVCAR-3 ovarian -32.3% | NCI/ADR-RES ovarian -5.32% | T-47D breast -21% | MDA-MB-435 melanoma -58.8% | SW-620 colon -59.2% | MCF7 breast -55.6% | HCT-116 colon 6.35%

CC[C@H](C)[C@H](NC(=O)[C@H]1CCCCN1C)C(=O)N(C)[C@H](CC(=O)c1nc(C(=O)N[C@@H](Cc2ccccc2)C[C@H](C)C(=O)O)cs1)C(C)C
inactive: MOLT-4 leukemia 64.4% | SR leukemia 27.8% | RPMI-8226 leukemia 43.2% | OVCAR-8 ovarian 96.9% | OVCAR-5 ovarian 107% | OVCAR-4 ovarian 106% | SK-OV-3 ovarian 91.5% | IGROV1 ovarian 76.5% | OVCAR-3 ovarian 55.8% | HS 578T breast 72.2% | NCI/ADR-RES ovarian 113% | T-47D breast 64.8% | BT-549 breast 63% | MDA-MB-435 melanoma 15.5% | SW-620 colon 50.2% | MCF7 breast 23.1% | HCT-116 colon 77.3% | HCC-2998 colon 87.9% | KM12 colon 65.1%

CC(=O)OC1CCC2(C)C(CCC3C2CC(=O)C2(C)C3CC(Sc3ccc(N(CCCl)CCCl)cc3)C2C(C)=O)C1 (centres undefined)
inactive: MOLT-4 leukemia 77.3% | SR leukemia 51.5% | RPMI-8226 leukemia 49% | OVCAR-8 ovarian 84.1% | OVCAR-5 ovarian 95.6% | OVCAR-4 ovarian 84.4% | SK-OV-3 ovarian 113% | IGROV1 ovarian 116% | OVCAR-3 ovarian 99.6% | HS 578T breast 110% | NCI/ADR-RES ovarian 74.7% | T-47D breast 66.7% | BT-549 breast 80.8% | MDA-MB-435 melanoma 105% | SW-620 colon 68.4% | MCF7 breast 74.2% | HCT-116 colon 72% | HCC-2998 colon 87.2% | KM12 colon 32.6%

CCn1c2ccccc2c2cc(C(=O)c3ccc(C)c4ccccc34)ccc21
active: MOLT-4 leukemia 7.66% | SR leukemia 2.83% | OVCAR-3 ovarian 7.68% | NCI/ADR-RES ovarian 6.35% | MDA-MB-435 melanoma -34.1%
inactive: RPMI-8226 leukemia 12.2% | OVCAR-8 ovarian 22.8% | OVCAR-5 ovarian 28.6% | OVCAR-4 ovarian 48.5% | SK-OV-3 ovarian 25.4% | IGROV1 ovarian 21.4% | HS 578T breast 30.1% | T-47D breast 53.6% | BT-549 breast 21.9% | SW-620 colon 11.8% | MCF7 breast 14.4% | HCT-116 colon 12.1% | HCC-2998 colon 29.6% | KM12 colon 13.4%

O=[N+]([O-])/C=C\c1ccc(Cl)c(Cl)c1
inactive: MOLT-4 leukemia 37.1% | OVCAR-8 ovarian 66.1% | OVCAR-5 ovarian 106% | OVCAR-4 ovarian 84.4% | SK-OV-3 ovarian 96.4% | IGROV1 ovarian 92.7% | OVCAR-3 ovarian 44.6% | HS 578T breast 17% | NCI/ADR-RES ovarian 101% | T-47D breast 38.3% | HCC-2998 colon 64.1% | KM12 colon 43.6%
active: SR leukemia 7.87% | RPMI-8226 leukemia -2.51% | BT-549 breast 4.99% | MDA-MB-435 melanoma -26.3% | SW-620 colon -6.79% | MCF7 breast -32.4% | HCT-116 colon -52.8%

O=C(O)C1C(C(=O)O)C2(Cl)C(Cl)=C(Cl)C1(Cl)C2(Cl)Cl.[Hg] (centres undefined)
inactive: MOLT-4 leukemia 72.6% | SR leukemia 60.6% | RPMI-8226 leukemia 84% | OVCAR-8 ovarian 106% | OVCAR-5 ovarian 106% | OVCAR-4 ovarian 108% | SK-OV-3 ovarian 120% | IGROV1 ovarian 74.8% | OVCAR-3 ovarian 39.8% | HS 578T breast 102% | NCI/ADR-RES ovarian 102% | T-47D breast 58% | BT-549 breast 88.1% | MDA-MB-435 melanoma 99.7% | SW-620 colon 86.7% | MCF7 breast 52.2% | HCT-116 colon 90.4% | HCC-2998 colon 116% | KM12 colon 96.7%

COc1ccc(O)c(CNC(=O)CN2CCCC2=O)c1
inactive: MOLT-4 leukemia 101% | SR leukemia 98.5% | RPMI-8226 leukemia 99.4% | OVCAR-8 ovarian 106% | OVCAR-5 ovarian 95.1% | OVCAR-4 ovarian 103% | SK-OV-3 ovarian 112% | IGROV1 ovarian 104% | OVCAR-3 ovarian 103% | HS 578T breast 94% | NCI/ADR-RES ovarian 97.8% | T-47D breast 99.4% | BT-549 breast 98.7% | MDA-MB-435 melanoma 101% | SW-620 colon 101% | MCF7 breast 102% | HCT-116 colon 98.8% | HCC-2998 colon 98.6% | KM12 colon 101%

CCCCCCCCCCCCCCCCCC1OC[C@@H](COC(=O)O[C@@H](C(=O)O[C@H]2C[C@@]3(O)[C@@H](OC(=O)c4ccccc4)[C@@H]4[C@]5(OC(C)=O)CO[C@@H]5C[C@H](O)[C@@]4(C)C(=O)[C@H](OC(C)=O)C(=C2C)C3(C)C)[C@@H](NC(=O)c2ccccc2)c2ccccc2)O1 (some centres undefined)
inactive: MOLT-4 leukemia 58.7% | SR leukemia 47.8% | RPMI-8226 leukemia 15.2% | OVCAR-8 ovarian 64.8% | OVCAR-5 ovarian 53.9% | OVCAR-4 ovarian 80.8% | SK-OV-3 ovarian 57.9% | IGROV1 ovarian 50.4% | OVCAR-3 ovarian 29.2% | HS 578T breast 57.3% | NCI/ADR-RES ovarian 106% | T-47D breast 51.9% | BT-549 breast 55.2% | SW-620 colon 45.7% | MCF7 breast 24.9% | HCT-116 colon 23.4% | HCC-2998 colon 56.8% | KM12 colon 28.7%
active: MDA-MB-435 melanoma -41.2%

Clc1cc(N2CC2)nc(N2CC2)n1
inactive: MOLT-4 leukemia 46.6% | SR leukemia 34.7% | RPMI-8226 leukemia 80.4% | OVCAR-8 ovarian 64.5% | OVCAR-5 ovarian 102% | OVCAR-4 ovarian 95.2% | SK-OV-3 ovarian 71% | IGROV1 ovarian 109% | OVCAR-3 ovarian 107% | HS 578T breast 115% | NCI/ADR-RES ovarian 71.7% | T-47D breast 87.3% | BT-549 breast 71.8% | MDA-MB-435 melanoma 93.7% | SW-620 colon 61.6% | MCF7 breast 34.2% | HCT-116 colon 64.9% | HCC-2998 colon 78.2% | KM12 colon 97.3%

CC(C)=CCc1c(O)c(C(=O)CC(C)C)c(O)c2c(-c3ccccc3)cc(=O)oc12
active: RPMI-8226 leukemia 8.71%
inactive: MOLT-4 leukemia 38.5% | SR leukemia 41.5% | OVCAR-8 ovarian 47.6% | OVCAR-5 ovarian 84.9% | OVCAR-4 ovarian 68.7% | SK-OV-3 ovarian 60.9% | IGROV1 ovarian 62.9% | OVCAR-3 ovarian 33.9% | HS 578T breast 47% | NCI/ADR-RES ovarian 35.6% | T-47D breast 33.4% | BT-549 breast 30.4% | MDA-MB-435 melanoma 57.1% | SW-620 colon 48.5% | MCF7 breast 28.3% | HCT-116 colon 36.8% | HCC-2998 colon 42.4% | KM12 colon 41%

Nc1ccc(OCCNS(=O)(=O)c2cccc(S(=O)(=O)F)c2)c(Cl)c1
inactive: MOLT-4 leukemia 76.2% | SR leukemia 93.3% | RPMI-8226 leukemia 80.4% | OVCAR-8 ovarian 115% | OVCAR-5 ovarian 102% | OVCAR-4 ovarian 64.1% | SK-OV-3 ovarian 87.1% | IGROV1 ovarian 97.3% | OVCAR-3 ovarian 110% | HS 578T breast 93.6% | NCI/ADR-RES ovarian 101% | T-47D breast 102% | BT-549 breast 95.9% | MDA-MB-435 melanoma 98.2% | SW-620 colon 106% | MCF7 breast 85.3% | HCT-116 colon 95.2% | HCC-2998 colon 101% | KM12 colon 101%

CC[C@H](C)[C@H](NC(=O)c1nccn1C)C(=O)N(C)[C@H](C[C@@H](OC(C)=O)c1nc(C(=O)N[C@@H](Cc2ccccc2)C[C@H](C)C(=O)OC)cs1)C(C)C
inactive: MOLT-4 leukemia 15.9% | SR leukemia 14.2% | RPMI-8226 leukemia 24.6% | OVCAR-8 ovarian 16.3% | OVCAR-5 ovarian 38% | OVCAR-4 ovarian 48.4% | SK-OV-3 ovarian 19.4% | IGROV1 ovarian 35.6% | HS 578T breast 20.6% | NCI/ADR-RES ovarian 16.5% | T-47D breast 47.9% | SW-620 colon 26.1% | MCF7 breast 17.5% | HCC-2998 colon 31.5% | KM12 colon 11.1%
active: OVCAR-3 ovarian -19.8% | BT-549 breast 0.0991% | MDA-MB-435 melanoma -48% | HCT-116 colon 3.27%
